This note sets out measurements from the supplement of paper PMC10723795.

The test system of assay [1] is DLD1. Put plainly: nucleolar normality score relative to DMSO (fraction of DMSO control); RPE1 is a non-cancer human cell line; higher = more normal nucleoli (less nucleolar stress). On the procedure:
(§1)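 Selected screen hits were validated in hTERT lines (BJ5TA, CHON-002, RPE1) and cancer lines (DLD1, HCT116). Cells were immunostained for nucleolin and UBF and the nucleolar normality score was measured per field of view, with 4 fields per drug. Scores are normalized to each cell line's own DMSO control. Dose and time are not stated for this panel.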

The subject of assay [2] is HCT116. The description is as above. As to the method: as §1

± gives the standard deviation of the averaged measurements.

Consider `CN(C)CCNC(=O)c1cccn2c(=O)c3cc4ccccc4cc3nc12`, for which the nucleolar normality score in assay [1] was 0.173 ± 0.037; in assay [2], 0.202 ± 0.013.

Turning to `Cc1nc(-c2cn3c(n2)-c2ccc(-c4cnn(C(C)(C)C(N)=O)c4)cc2OCC3)n(C(C)C)n1` [Taselisib], the nucleolar normality score in assay [1] worked out at 0.485 ± 0.067; in assay [2] it was 0.588 ± 0.052.

With `CC(C)c1cc(C(=O)N2Cc3ccc(CN4CCN(C)CC4)cc3C2)c(O)cc1O` [Onalespib], the nucleolar normality score was 0.363 ± 0.023 in assay [1] and 0.434 ± 0.027 in assay [2].

Take `CC(C)n1nc(-c2ccc3oc(N)nc3c2)c2c(N)ncnc21` [Sapanisertib]: the nucleolar normality score in assay [1] was 0.398 ± 0.035; in assay [2], 0.549 ± 0.021.

As for `COC[C@H](NC(=O)c1cnc(C)s1)C(=O)N[C@@H](COC)C(=O)N[C@@H](Cc1ccccc1)C(=O)[C@@]1(C)CO1` [Oprozomib], the figures for the nucleolar normality score in assay [1] and in assay [2] were 0.471 ± 0.054 and 0.658 ± 0.046, respectively.

Regarding `C=CCNC1=C2C[C@@H](C)C[C@H](OC)[C@H](O)[C@@H](C)/C=C(\C)[C@H](OC(N)=O)[C@@H](OC)/C=C\C=C(/C)C(=O)NC(=CC1=O)C2=O`, the nucleolar normality score was determined as 0.436 ± 0.052 in assay [1] and 0.462 ± 0.027 in assay [2].

`Cc1cnc(CNC(=O)c2c(=O)c3ccc(N4CCCN(C)CC4)nc3n3c2sc2ccccc23)cn1`: the nucleolar normality score in assay [1] amounted to 0.224 ± 0.045; in assay [2], 0.404 ± 0.19.

Turning to `CC(C)C[C@H](NC(=O)[C@H](CCc1ccccc1)NC(=O)CN1CCOCC1)C(=O)N[C@@H](Cc1ccccc1)C(=O)N[C@@H](CC(C)C)C(=O)[C@@]1(C)CO1` [Carfilzomib], the values for the nucleolar normality score in assay [1] and in assay [2] were 0.436 ± 0.059 and 0.574 ± 0.063, respectively.

For `COc1cccc2c1C(=O)c1c(O)c3c(c(O)c1C2=O)C[C@@](O)(C(=O)CO)C[C@@H]3O[C@H]1C[C@H](N)[C@H](O)[C@H](C)O1` [Doxorubicin], the values for the nucleolar normality score in assay [1] and in assay [2] were 0.36 ± 0.056 and 0.253 ± 0.036, respectively.

For `CN1CC[C@H](c2c(O)cc(O)c3c(=O)cc(-c4ccccc4Cl)oc23)[C@H](O)C1` [Flavopiridol], the nucleolar normality score in assay [1] came out at 0.432 ± 0.076; in assay [2] it was 0.452 ± 0.057.

Consider `CCc1cnn2c(NCc3ccc[n+]([O-])c3)cc(N3CCCC[C@H]3CCO)nc12` [Dinaciclib], for which the nucleolar normality score is 0.442 ± 0.09 in assay [1] and 0.428 ± 0.052 in assay [2].

On to `CC(C)c1c2cc(-c3ccnc(NC4CCC(NC5CCOCC5)CC4)n3)ccc2nn1C` (centres undefined), for which the figures for the nucleolar normality score in assay [1] and in assay [2] were 0.509 ± 0.046 and 0.507 ± 0.016, respectively.
